Source: PubChem BioAssay (National Center for Advancing Translational Sciences (NCATS))
IL-1B inflam inh = blocks inflammasome-driven IL-1 beta release; THP-1 LPS/ATP IL-1B secretion, AlphaLISA, 16 h; hits give low values; activity change, % at 57.5 µM; hit rate 4.7% among 360,000; AID 743279; in the data active = activity change below about -50%; inconclusive = mostly about -30% to -49%
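THP-1 cells pretreated 1 hr with compounds (up to 57.5 uM final), then stimulated with LPS (250 ng/mL final) plus ATP (1.25 mM final); secreted IL-1B measured by AlphaLISA after 16 hr, decreased signal indicating inhibition.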
SW480 rereplic = DNA re-replication induction in SW480 cells | hit rate 1.8% among 340,000 | Potency, µM (top dose mostly 46.1 µM), most hits filed as activators | SW480 DNA re-replication, Hoechst DNA content imaging, 48 h; note: nearly all actives have a fitted effect of over 55% in size
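Image-based DNA-content assay: after two days of treatment, nuclei were labelled with the DNA dye Hoechst and imaged, and hits were compounds raising the count of nuclei showing high fluorescence intensity.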
MCF10A rereplic = induces DNA re-replication in MCF 10a normal breast cells. MCF 10A DNA re-replication, Hoechst nuclear intensity, 48 h. Potency, µM (doses to about 46.1 µM), most hits filed as activators. hit rate 2.9% among 350,000; note: nearly all actives have a fitted effect of over 50% in size
RORg inh = blocks mouse ROR gamma transcriptional activity; hit rate 5.4% among 310,000; Drosophila S2 Gal4-RORgamma UAS-luciferase reporter, 20 h; P51450; Potency, µM (top dose mostly 53.6 µM), actives largely listed as inhibitors; note: nearly all actives have a fitted effect of over 60% in size
Target sequence (P51450 whole entry, looked up, the tested form may be a part): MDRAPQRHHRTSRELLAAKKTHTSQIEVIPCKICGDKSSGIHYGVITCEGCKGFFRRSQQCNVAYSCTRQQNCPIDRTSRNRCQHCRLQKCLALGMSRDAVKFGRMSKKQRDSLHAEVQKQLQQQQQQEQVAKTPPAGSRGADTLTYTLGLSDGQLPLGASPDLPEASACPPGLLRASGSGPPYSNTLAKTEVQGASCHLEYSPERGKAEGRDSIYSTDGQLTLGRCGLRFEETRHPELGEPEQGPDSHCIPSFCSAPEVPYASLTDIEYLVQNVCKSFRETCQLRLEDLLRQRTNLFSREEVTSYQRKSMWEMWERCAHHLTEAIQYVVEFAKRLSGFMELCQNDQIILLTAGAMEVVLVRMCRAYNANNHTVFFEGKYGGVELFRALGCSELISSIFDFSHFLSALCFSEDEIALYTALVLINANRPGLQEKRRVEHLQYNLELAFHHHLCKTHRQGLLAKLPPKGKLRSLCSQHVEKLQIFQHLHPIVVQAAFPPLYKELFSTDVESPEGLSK
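Stably transfected Drosophila Schneider cells are the test system, with ROR gamma fused to Gal4 and luciferase under UAS control; luminescence is read after 20 hr of 700 uM copper sulfate induction at ambient temperature.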
VP16 counter = counter-screen for ROR gamma inhibitors: Gal4-VP16 reporter; Potency, µM (series often up to 53.6 µM), usual class: inhibitors; hit rate 3.5% among 310,000; Drosophila S2 Gal4-VP16 UAS-luciferase, luminescence, 20 h;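 note: Gal4-VP16 expression switched on by copper sulfate through the metallothionein promoter; nearly all actives have a fitted effect of over 50% in size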
Of the large screens only hits and unclear results are named; the others gave an inactive call. This is a sample that favours compounds with a hit; in the whole collection about 11% have one here. Unless noted, calls come from the whole dose curve; as a rule, active = well fitted curve in the direction sought with a large enough effect; inconclusive = small, poorly fitted or top-dose-only effect, or another doubt; inactive = no such curve, though single readings can be large; an effect the other way counts as inactive or inconclusive.

CC1CCN(Cc2cc(=O)oc3cc(O)c(Cl)cc23)CC1	SW480 rereplic inconclusive, MCF10A rereplic 14.6µM
Cc1noc(C)c1S(=O)(=O)N(CC(=O)NC(C)c1ccccc1)c1ccc(C(C)C)cc1 (configuration not stated)	IL-1B inflam inh -53.5, SW480 rereplic inconclusive, RORg inh inconclusive
C=CC[C@H](CC(=O)N(CCO)Cc1ccccc1)C(=O)N[C@@H](COC(=O)[C@@H](CC=C)Cc1ccc(F)cc1)Cc1c[nH]c2ccccc12	IL-1B inflam inh inconclusive, SW480 rereplic 21µM, MCF10A rereplic 18µM (no result: RORg inh, VP16 counter)
COc1ccc(CC(=O)NC(=S)Nc2ccc(S(=O)(=O)NC(C)(C)C)cc2)cc1	RORg inh 13µM
Cc1ccc(S(=O)(=O)N2[C@@H](c3cccc(Cl)c3)C(C(=O)O)=CC[C@H]2c2ccc(C(C)C)cc2)cc1	MCF10A rereplic inconclusive (no result: RORg inh, VP16 counter)
CO[C@H]1COC(=O)C/C=C\[C@H](C)[C@H](OC)COC(=O)[C@@H](C)NC(=O)C/C=C\[C@@H]1C	none (no result: IL-1B inflam inh, SW480 rereplic, MCF10A rereplic)
CC(=O)c1c(O)c2ccccc2n(C)c1=O	none
N=C1/C(=C/c2cccn2Cc2ccc(F)cc2)C(=O)N=C2SC=CN12	MCF10A rereplic 4.61µM, RORg inh 10µM
CCc1nnc(NC(=O)CCc2c[nH]c3ccccc23)s1	none
COc1ccc(Cc2nnc(NC(=O)CSc3ccc(Cl)cc3)s2)cc1OC	RORg inh 13µM, VP16 counter inconclusive (no result: IL-1B inflam inh, SW480 rereplic, MCF10A rereplic)
O=C(c1ccc(NS(=O)(=O)/C=C/c2ccccc2)cc1)N1CCCCC1	IL-1B inflam inh -75.5 (no result: RORg inh, VP16 counter)
Cc1ccc(S(=O)(=O)N(C)CC(=O)NNC(=O)CCNS(=O)(=O)c2cccc(C)c2)cc1	none (no result: RORg inh, VP16 counter)
COc1ccccc1-c1nc(-c2ccccc2)nc(N2CCN(C)CC2)c1C#N	IL-1B inflam inh -52, SW480 rereplic inconclusive, MCF10A rereplic inconclusive, RORg inh 14µM
COc1cccc(/C=C2/CCC(CN(C)C)C2=O)c1 (configuration not stated)	IL-1B inflam inh -100, SW480 rereplic 5.8µM, MCF10A rereplic 2.3µM (no result: RORg inh, VP16 counter)
CCC1(c2ccc(F)cc2)NC(=O)N(CC(=O)N2CCN(S(=O)(=O)c3ccc(C)cc3C)CC2)C1=O (configuration not stated)	none (no result: RORg inh, VP16 counter)
[O-][N+]1=c2ccc(Nc3ccccc3)cc2=NC12CCCCC2	IL-1B inflam inh -98, SW480 rereplic 7.3µM, MCF10A rereplic 7.3µM, RORg inh 10µM, VP16 counter 13µM
Cc1nn(-c2ccccc2)c2c1C(c1ccc([N+](=O)[O-])cc1)N1C(=N2)C(=O)Nc2ccccc21 (configuration not stated)	IL-1B inflam inh -75.3, RORg inh inconclusive
O=C(c1ccccc1)c1ccc(OCC(O)CNCc2ccc(F)cc2)cc1 (configuration not stated)	IL-1B inflam inh -72
CC(=O)Nc1cccc(-c2ccnc3c2CC(C)(C(=O)Nc2ccc(Cl)cc2)O3)c1 (configuration not stated)	none (no result: SW480 rereplic, MCF10A rereplic, RORg inh, VP16 counter)
COc1ccc(/C=C/C(=O)N(C)C2(C)CCS(=O)(=O)C2)cc1 (configuration not stated)	SW480 rereplic 23µM (no result: RORg inh, VP16 counter)
CC(C)N1CCc2c(sc(NC(=O)C3CCCCC3)c2C(N)=O)C1	IL-1B inflam inh -55
COc1ccc(-c2cc(NC(C)=O)c3ncc(-c4ccccc4)n3c2)c(OC)c1	none (no result: SW480 rereplic, MCF10A rereplic, RORg inh, VP16 counter)
CC(C)N=c1c([N+](=O)[O-])nn(C)n1O	SW480 rereplic inconclusive, MCF10A rereplic 0.731µM, RORg inh inconclusive
CC1CCc2sc(C(=O)NNS(=O)(=O)c3ccc(F)c(F)c3F)cc2C1 (configuration not stated)	none (no result: RORg inh, VP16 counter)
CCc1cccc(CC)c1NC(=S)NCCc1ccc(O)c(O)c1	IL-1B inflam inh inconclusive, MCF10A rereplic inconclusive, RORg inh 13µM
O=C(Cc1cccc(NC(=O)C2CCCN(C(=O)C3CC3)C2)c1)Nc1ccc(C(=O)N2CCOCC2)cc1 (configuration not stated)	none (no result: RORg inh, VP16 counter)
N/C(=N\OC(=O)c1cccc2ccccc12)c1ccncc1	none
CCCCNC(=S)NCc1ccc2c(c1)cc(C)n2C	RORg inh 11.2µM, VP16 counter inconclusive
CCOC(=O)N/N=C/c1ccccc1OCc1ccc(Cl)cc1	RORg inh inconclusive
CCc1sc(C(=O)Nc2nc(C)cs2)cc1C	RORg inh 5µM, VP16 counter 11µM
CN(C)Cc1csc(NC(=O)Nc2ccccc2Cc2ccccc2)n1	none (no result: SW480 rereplic, MCF10A rereplic, RORg inh, VP16 counter)
COc1ccc(N2C(=O)[C@H]3CCC=C[C@H]3[C@@H]2c2ccccc2Br)cc1	MCF10A rereplic inconclusive, RORg inh 17.8µM, VP16 counter 31.6µM
CCOC(=O)c1sc2ncn(CC(=O)N(CC)CC)c(=O)c2c1C	SW480 rereplic inconclusive, MCF10A rereplic 14.6µM
CNC(=O)c1[nH]cnc1C(=O)Nc1ccccc1	none (no result: RORg inh, VP16 counter)
NC(=O)CC(NC(=O)c1ccc(Br)cc1)c1ccc(NC2CCCCCC2)c([N+](=O)[O-])c1 (configuration not stated)	MCF10A rereplic inconclusive, VP16 counter inconclusive
CCOc1cc(/C=N/NC(N)=O)cc(Br)c1OCc1ccccc1	none
CCn1c(NCc2ccco2)nc2c1c(=O)n(C)c(=O)n2C	none
Cc1ccc(C2NC(=O)c3ccccc3N2)c(C)c1 (configuration not stated)	SW480 rereplic inconclusive, MCF10A rereplic 6.51µM (no result: RORg inh, VP16 counter)
C/C=C(\CS(=O)(=O)c1ccccc1)S(=O)(=O)c1ccccc1	IL-1B inflam inh inconclusive, SW480 rereplic inconclusive, MCF10A rereplic inconclusive, RORg inh 3.55µM, VP16 counter 6.31µM
CC(=O)OC[C@H]1O[C@@H](O/N=C(\C)CCN2CCc3nc(-c4ccccc4)c(-c4ccccc4)cc3C2)[C@H](OC(C)=O)[C@@H](OC(C)=O)[C@H]1OC(C)=O	none (no result: IL-1B inflam inh, SW480 rereplic, MCF10A rereplic)
COCCN=c1scc(-c2ccc3c(c2)NC(=O)CO3)n1/N=C(\C)c1ccc(O)cc1	IL-1B inflam inh -60.5, SW480 rereplic inconclusive, MCF10A rereplic inconclusive, RORg inh inconclusive, VP16 counter inconclusive
Cc1ccc(Cl)cc1NC1=NC(=S)N(C(C)C)C12CCCCC2	MCF10A rereplic inconclusive, RORg inh 2.8µM, VP16 counter 3.5µM
COc1ccc(OC)c(NC(=S)N2CCN(Cc3ccccc3)CC2)c1	none
COc1ccc(CCN(C)C(=O)Cc2ccc(-c3ccccc3)cc2)cc1OC	IL-1B inflam inh -54.8, SW480 rereplic inconclusive, VP16 counter inconclusive
COc1ccc(NC(=O)Cn2nnc(-c3ccccc3N)n2)cc1OC	MCF10A rereplic inconclusive, RORg inh inconclusive (no result: VP16 counter)
COc1ccc(NC(=S)NC(=O)/C=C/c2cccs2)cc1	RORg inh 3.5µM, VP16 counter inconclusive
N#Cc1ccccc1OCC(=O)N1CCc2ccccc2C1	RORg inh inconclusive
O=C(NCC(=O)N1CCN(c2ccccn2)CC1)c1ccc(Br)o1	none
O=C(COc1cccc(Br)c1)NN=C1c2ccccc2-c2ccccc21	MCF10A rereplic inconclusive, RORg inh 20µM, VP16 counter inconclusive
Cc1ccc(/C=C(/NC(=O)c2ccccc2)C(=O)NC(Cc2c[nH]c3ccccc23)C(=O)O)cc1 (configuration not stated)	none
O=C(c1ccc(-c2nc3ccccc3s2)s1)N1CCOCC1	MCF10A rereplic inconclusive, RORg inh 4.5µM, VP16 counter inconclusive
Cc1cccc(C)c1NC(=S)N(CCN1CCCCCC1)Cc1ccco1	RORg inh 13µM
COCCn1c(-c2ccccc2)cnc1N	RORg inh 11µM, VP16 counter inconclusive
COC(=O)C1=CN(C(C)C)C=C(C(=O)OC)C1c1cc2c(cc1Br)OCO2	SW480 rereplic inconclusive, MCF10A rereplic 15µM
CCN1CCN(c2oc(-c3ccccc3)nc2S(=O)(=O)c2ccc(C)cc2)CC1	IL-1B inflam inh -55.7 (no result: RORg inh, VP16 counter)
CCOC(=O)c1c(C)[nH]c(C(=O)NCCc2ccc(OC)c(OC)c2)c1C	none
Fc1ccccc1CNC(=S)NCc1ccc(Cl)cc1	RORg inh 7.9µM, VP16 counter inconclusive
Cc1ccc(S(=O)(=O)N2CCCC2)cc1C(=O)NCC(C)(C)N1CCOCC1	none (no result: RORg inh, VP16 counter)
